Source: PubChem BioAssay AID1214 (Sanford-Burnham Center for Chemical Genomics, 2008)
Hit rate of the full screen: of about 190,000 compounds, about 10 (0.005%) were called active.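 How the source made its calls: active means activation factor of 2 or more at 20 µM, relative to plate controls; inactive means the rest.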 Only a sample is shown.

molecular target: Mannose-6-phosphate isomerase (Homo sapiens) (UniProt P34949); assay: MPI enzyme activity enhancement – biochemical, fluorescence intensity, near-Km mannose 6-phosphate, primary screen (AID 1214); conditions: purified human PMI, coupled resazurin fluorescence, 20 min; at 20 µM; hits give high values; 1 = vehicle control, 0 substrate-free wells
Sequence (P34949 whole entry, looked up): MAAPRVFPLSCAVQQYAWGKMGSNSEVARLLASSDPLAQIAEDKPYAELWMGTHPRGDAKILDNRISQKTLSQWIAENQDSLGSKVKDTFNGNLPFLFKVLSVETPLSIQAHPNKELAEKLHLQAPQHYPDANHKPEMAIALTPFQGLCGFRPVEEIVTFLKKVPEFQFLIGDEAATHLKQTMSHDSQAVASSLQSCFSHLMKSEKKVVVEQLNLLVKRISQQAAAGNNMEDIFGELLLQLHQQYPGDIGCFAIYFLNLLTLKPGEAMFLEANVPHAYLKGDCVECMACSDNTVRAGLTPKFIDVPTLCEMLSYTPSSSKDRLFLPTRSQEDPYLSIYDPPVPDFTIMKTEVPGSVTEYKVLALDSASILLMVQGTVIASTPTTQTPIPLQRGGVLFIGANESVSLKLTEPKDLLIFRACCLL

Activation factor, inactive:
CCOC(=O)c1c(C)[nH]c(C2=NNC(=NC(C)COC)SC2)c1C (stereo not given) 1.3, Cc1cc(-c2n[nH]c(=S)n2-c2ccc(C)c(C)c2)no1 1, CCC(=O)Nc1c(C)n[nH]c1C 0.9, Cc1ccc(OCc2n[nH]c(=S)n2-c2ccc(C)cc2)cc1 0.8, CNc1nc(Nc2ccc(C)c(Cl)c2)nc(N)c1[N+](=O)[O-] 0.9, O=C(NCCCNc1ccc([N+](=O)[O-])cc1Cl)c1ccccc1F 1.1, COc1ccc(/C=C(\NC(=O)c2ccc(OCC(C)C)cc2)C(=O)OCc2ccco2)cc1 0.9, O=C1CCC/C(=N\NC(=O)NC2CCCCC2)C1 0.8, O=C(CSc1ccccc1)Nc1nnc(/C=C/c2ccccc2)s1 0.9, COC(=O)CNC(=O)c1ccc(OC2CCN(C(=O)C3CC3)CC2)cc1 0.9, COc1cc(/C=C/C(=O)N2c3ccccc3Sc3ccc(C(F)(F)F)cc32)cc(OC)c1OC 0.9, O=C1/C(=C\c2ccccc2Cl)SC(=S)N1CCC(=O)N1CCCc2ccccc21 0.9, CNC(=O)NC(=O)CSc1nnc(-c2ccc(F)cc2)n1CC1CCCO1 (stereo not given) 1, Nc1cc(C(F)(F)F)ccc1N1CCOCC1 1, COc1cc(C2C(N3C(=O)c4ccccc4C3=O)C(=O)N2c2ccc(C)c(C)c2)cc(OC)c1OC (stereo not given) 0.9, OCC(CO)(CO)NCc1ccc(-c2ccccc2)cc1 1, COc1ccc(Cl)cc1-n1c(C)cc(C(=O)OCC(=O)N2CC(=O)Nc3ccccc32)c1C 0.9, COc1cc(/C=N/NC(=O)CCc2n[nH]c(=O)[nH]c2=O)ccc1O 0.9, COc1cccc(CN(C)CC(=O)Nc2ccccc2C(=O)Nc2ccccc2)c1 0.9, COc1ccccc1CNC(=O)COc1ccc(C)nc1[N+](=O)[O-] 1.1, O=C(N/N=C/c1ccc([N+](=O)[O-])o1)c1cn(-c2ccccc2)nc1-c1ccc(F)cc1 1.4, Cc1ccc(C)c(NC(=S)NNC(=S)Nc2ccc(C(C)C)cc2)c1 0.8, N=C1C(=O)OCC1c1ccccc1NC(=O)CN1CCCCC1 (stereo not given) 1.1, C=CCOc1c(Br)cc(/C=N\n2nnnc2N)cc1OC 1.1, O=C(Nc1cccnc1)c1cc2cc(Br)ccc2oc1=O 1, COCC(C)NC(=O)COc1nncc2ccccc12 (stereo not given) 1.2, C=CCN1C2CCCC1CC(NC(=S)Nc1cccc(OC)c1)C2 (stereo not given) 0.9, CCNC(=O)NNC(=O)C1CC(c2cccs2)=NO1 (stereo not given) 1, CCc1cccc(NC(=O)CCC(=O)O)c1 1, NC(=O)COC(=O)c1sc2cc(F)ccc2c1Cl 1.2, CCOC(=O)N1CCN(Cc2nc3ccc([N+](=O)[O-])cc3c(=O)n2-c2cccc(OC)c2)CC1 1, COc1ccccc1CNC(=O)C1Cc2ccccc2C(=O)O1 (stereo not given) 0.9, O=C(/C=C/c1ccccc1)Oc1coc(CSc2ncccn2)cc1=O 1, COc1ccc(Br)cc1CN(C)CC(=O)Nc1cc(Cl)cc(Cl)c1 0.8, Cc1ccc(/C([O-])=C(/C(=S)NCc2ccco2)[n+]2ccccc2)cc1[N+](=O)[O-] 1, CN(C)/C=C(/C(=O)c1ccc(F)cc1)S(=O)(=O)c1ccc(F)cc1 1.2, O=S(=O)(c1ccc2c(c1)OCCO2)N1CCc2ccccc21 0.9, N#C/C(C(=S)Nc1ccccc1)=C1/NN=C(N2CCOCC2)N1c1ccccc1 1, CCN(CC)S(=O)(=O)c1ccc(N2CCOCC2)c(NC(=O)C2COc3ccccc3O2)c1 (stereo not given) 1, COc1ccc(NC(=O)CN(Cc2ccccc2)S(C)(=O)=O)cc1OC 0.9, COc1ccccc1N(CC(=O)Nc1ccc(C(F)(F)F)cc1)S(C)(=O)=O 1, O=C(Cc1cccs1)N(CC1CCCO1)C1(C(=O)NC2CCCCC2)CCCCC1 (stereo not given) 1.1, O=C(OCC1O[C@@H](OC(=O)c2cc(O)c(O)c(O)c2)[C@@H](OC(=O)c2cc(O)c(O)c(O)c2)[C@@H](OC(=O)c2cc(O)c(O)c(O)c2)[C@@H]1OC(=O)c1cc(O)c(O)c(O)c1)c1cc(O)c(O)c(O)c1 (stereo not given in full) 0.4, CC[n+]1c(C)n(-c2ccccc2)c2ccc(NC(C)=O)cc21 0.5, Cc1c(C(=O)Nc2cccc(Cl)c2)cn2c(nc3ccccc32)c1C#N 1.1, O=C(NCC(=O)N(CC1CCCO1)C(C(=O)NC1CCCCC1)c1ccccc1)c1ccco1 (stereo not given) 1.1, CC(C)(C)C1CCC(=NNC(=O)c2cc(-c3ccccc3)n[nH]2)CC1 (stereo not given) 1, O=C(CSc1cccc[n+]1[O-])NCCCc1ccccc1 1, O=c1cc(CO)oc(C(Nc2cccc([N+](=O)[O-])c2)c2ccccn2)c1O (stereo not given) 1, O=S(=O)(ON(c1ccccc1)S(=O)(=O)c1ccccc1)c1ccccc1 1.1, COc1ccc(CCNC(=O)COC(=O)C2CCCCC2)cc1 0.9, NS(=O)(=O)c1ccc(NC(=S)NC(=O)c2cccnc2)cc1 1, CCCCN1C(=O)/C(=C/C=C2/C=Cc3ccccc3N2CC)SC1=S 0.7, CCOC(=O)c1ccccc1NC(=S)N1CCC(C(N)=O)CC1 1, O=C(CN1C(=O)/C(=C\c2ccccc2F)SC1=S)Nc1nc2ccccc2s1 0.8, COC(=O)C(=Nc1ccccc1)/C(C(=O)C(=O)N(C)c1ccccc1)=C(\O)c1ccc(Cl)cc1 1.2, COC(=O)C1=C(N)Oc2c(oc(CO)cc2=O)C1c1c(F)cccc1Cl (stereo not given) 1.1, O=C(CCC1CCCN(C(=O)Cc2ccc(F)cc2)C1)N1CCN(c2ccccn2)CC1 (stereo not given) 1, CCOC(=O)CCCNC(=O)COC(=O)/C=C/c1ccc2c(c1)OCO2 1.1, COc1ccc(CCNC(=O)c2ccc(CS(=O)(=O)c3ccc(Br)cc3)o2)cc1OC 1
